SMILES strings stand for the structures.
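Note: KINOMEscan kinase panel screen.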

The subject of the first experiment is T1, LOK.
T1 construct: gene STK10
The conditions noted are these: concentration: 1 μM, replicates: in singlicate; n = 1.
With `COC(=O)C(Cc1ccccc1)NC(=O)NC1CCN(c2ccnc(Nc3ccc(F)cc3)n2)C1` (stereo not drawn) [GSK1379714], the “%Inh” value was found to be 3%.
With `CSc1ccc(-c2nc3n(c2-c2ccncc2)CCC3)cc1` [SKF-105561], the “%Inh” value is given as 8%.
As for `COc1ccc(Nc2nccc(N3CCC(NC(=O)c4cc5ccccc5s4)C3)n2)cc1` (stereo not drawn) [GSK1379738], the “%Inh” value worked out at 0%.
On to `Cc1ccc(NC(=O)Nc2ccc(Cl)cc2)cc1-c1ccc(C(=O)Nc2ccncc2)cc1` [GSK1398472], for which the “%Inh” value is recorded as 35%.
`CC(C)c1ccc(O)cc1Nc1ccnc2ccc(C(F)(F)F)cc12` [GW482059]: the “%Inh” value is recorded as 0%.
As for `COC(=O)c1cccc(NC(=O)NC2CCN(c3ccnc(Nc4ccc(F)cc4)n3)C2)c1` (stereo not drawn) [GSK1379725], the “%Inh” value amounted to 0%.
Regarding `O=c1cc(N2CCOCC2)nc2n(Cc3ccccc3F)ccn12` [GSK2297428], the “%Inh” value worked out at 0%.
For the compound `Cc1ccccc1-c1cc(-c2c[nH]nc2-c2ccccn2)ccn1` [GW680061], the “%Inh” value turned out to be 0%.
In the case of `COc1ccc(Nc2nccc(NCCNC(=O)Nc3cc(C)ccc3C)n2)cc1` [GSK1379899], the “%Inh” value is on record as 0%.
For `FC(F)(F)c1ccccc1-c1cc(-c2c[nH]nc2-c2ccccn2)ccn1` [GW679396], the “%Inh” value was 0%.
As to `Cc1ccccc1Cn1ccn2c(=O)cc(N3CCOCC3)nc12` [GSK2269905], the “%Inh” value stood at 0%.
Take `Cc1ccc(NC(=O)Nc2ccc(Cl)c(C(F)(F)F)c2)cc1-c1ccc(C(=O)Nc2ccncc2)cc1` [GSK1398470]: the “%Inh” value worked out at 65%.
Consider `CCc1ccc(-c2ccc3c(c2)-c2n[nH]cc2S(=O)(=O)N3C)cc1`, for which the “%Inh” value amounted to 3%.
In the case of `CNCc1ccc2nc(NC(=O)c3ccc(C(C)(C)C)cc3)cn2c1`, the “%Inh” value came to 0%.
For `Fc1ccc(-c2nn3cccc(F)c3c2-c2ccncc2)cc1` [GW475620], the “%Inh” value was 8%.
As to `CNc1nc(-c2ccc3c(N)n[nH]c3c2)cc(N2C[C@@H](C(=O)Nc3ccccc3)CC[C@H]2C)n1` [GSK2298859], the “%Inh” value came to 0%.
For the compound `Cc1ccc(NC(=O)Nc2ccccc2F)cc1-c1ccc(C(=O)Nc2ccncc2)cc1` [GSK1398477], the “%Inh” value turned out to be 33%.
On to `Cc1ccc(NC(=O)c2ccc(Cl)cc2)cc1-c1ccc(C(=O)Nc2ccncc2)cc1` [GSK1398467], for which the “%Inh” value is given as 0%.
Same read-out and setting: as for `COC(=O)C(NC(=O)NC1CCN(c2ccnc(Nc3ccc(F)cc3)n2)C1)c1ccccc1` (stereo not drawn) [GSK1379712], the figure is 0%; as for `Nc1nccc(-c2c(-c3ccc(F)cc3)ncn2C2CCN(Cc3ccccc3)CC2)n1` [SB-219980], 18%; as for `NS(=O)(=O)c1cccc(N/C=C2\C(=O)Nc3ccc(S(=O)(=O)Cc4c(Cl)cccc4Cl)cc32)c1` [GSK398099], 0%.
As to `CN1c2ccc(-c3ccc(C(N)=O)cc3)cc2-c2[nH]ncc2S1(=O)=O`, the “%Inh” value is 5%.
On the same count and under the same terms, as for `CNC(=O)c1ccc(C)c(-n2c(C)cc(OCc3ccc(F)cc3F)c(Br)c2=O)c1`, the figure is 0%; as for `Nc1ncnc2occ(-c3ccc4c(c3)CCN4C(=O)Cc3cc(F)ccc3F)c12` [GSK2645446], 33%; as for `Cc1c(Cn2c(C)c(C)n3c(=O)cc(N4CCOCC4)nc23)cccc1C(F)(F)F` [GSK2328680], 0%.
With `Cc1ccc(-c2nc(Nc3ccncc3)c3ccccc3n2)s1` [GSK189015], the “%Inh” value was determined as 1%.
In the case of `O=C1NC(=O)C(c2ccc(Cl)cc2)=C1Nc1cccc(Cl)c1` [SB-317651], the “%Inh” value is 0%.
Consider `Cn1cnc2c(N)ncnc21` [SKF-97623], for which the “%Inh” value was 4%.
Regarding `Cc1ccc(NC(=O)Nc2ccccc2)cc1-c1ccc(C(=O)Nc2ccncc2)cc1` [GSK1398471], the “%Inh” value is 25%.
The same measure, in the same setting: as for `CCn1c(-c2c(N)noc2C)nc2cnccc21` [SB-737856], the figure is 0%; as for `COc1ccc(Nc2nccc(-c3ccc(NC(=O)c4cc5cc(F)ccc5[nH]4)cc3)n2)cc1` [GSK1229496], 0%.
In the case of `Nc1cccc(-c2ccc3c(N)n[nH]c3c2)n1` [GSK2192730], the “%Inh” value turned out to be 0%.
Regarding `CS(=O)(=O)CCNCc1nc(-c2ccc3ncnc(Nc4ccc(OCc5ccccc5)c(Cl)c4)c3c2)cs1.Cl` [GW582764], the “%Inh” value came out at 0%.
On the same count and under the same terms, as for `COc1ccc(Nc2nccc(N3CCC(NC(=O)C(C)c4ccc(Cl)cc4)C3)n2)cc1` (stereo not drawn) [GSK1379735], the figure is 0%; as for `Cc1cnc(N)c(/C=C/c2cncc(C(=O)NCCc3ccc(Cl)cc3Cl)c2)c1.Cl` [GSK190937], 0%.
With `O=C(Nc1n[nH]c2nc(-c3cccs3)c(Br)cc12)C1CC1` [SB-735297], the “%Inh” value came to 18%.

A further experiment relates to LRRK2. Conditions: concentration: 1 μM, replicates: in singlicate; n = 1.
As to `COC(=O)C(Cc1ccccc1)NC(=O)NC1CCN(c2ccnc(Nc3ccc(F)cc3)n2)C1` (stereo not drawn) [GSK1379714], the “%Inh” value amounted to 0%.
As for `CSc1ccc(-c2nc3n(c2-c2ccncc2)CCC3)cc1` [SKF-105561], the “%Inh” value stood at 0%.
On to `COc1ccc(Nc2nccc(N3CCC(NC(=O)c4cc5ccccc5s4)C3)n2)cc1` (stereo not drawn) [GSK1379738], for which the “%Inh” value is on record as 0%.
The same measure, in the same setting: as for `Cc1ccc(NC(=O)Nc2ccc(Cl)cc2)cc1-c1ccc(C(=O)Nc2ccncc2)cc1` [GSK1398472], the figure is 0%.
The same measure, in the same setting: as for `CC(C)c1ccc(O)cc1Nc1ccnc2ccc(C(F)(F)F)cc12` [GW482059], the figure is 51%.
Same read-out and setting: as for `COC(=O)c1cccc(NC(=O)NC2CCN(c3ccnc(Nc4ccc(F)cc4)n3)C2)c1` (stereo not drawn) [GSK1379725], the figure is 5%.
As to `O=c1cc(N2CCOCC2)nc2n(Cc3ccccc3F)ccn12` [GSK2297428], the “%Inh” value was 0%.
In the case of `Cc1ccccc1-c1cc(-c2c[nH]nc2-c2ccccn2)ccn1` [GW680061], the “%Inh” value was 23%.
For the compound `COc1ccc(Nc2nccc(NCCNC(=O)Nc3cc(C)ccc3C)n2)cc1` [GSK1379899], the “%Inh” value turned out to be 23%.
Turning to `FC(F)(F)c1ccccc1-c1cc(-c2c[nH]nc2-c2ccccn2)ccn1` [GW679396], the “%Inh” value was 1%.
For the compound `Cc1ccccc1Cn1ccn2c(=O)cc(N3CCOCC3)nc12` [GSK2269905], the “%Inh” value is on record as 0%.
As for `Cc1ccc(NC(=O)Nc2ccc(Cl)c(C(F)(F)F)c2)cc1-c1ccc(C(=O)Nc2ccncc2)cc1` [GSK1398470], the “%Inh” value was determined as 0%.
For `CCc1ccc(-c2ccc3c(c2)-c2n[nH]cc2S(=O)(=O)N3C)cc1`, the “%Inh” value came to 0%.
`CNCc1ccc2nc(NC(=O)c3ccc(C(C)(C)C)cc3)cn2c1`: the “%Inh” value is listed as 10%.
As for `Fc1ccc(-c2nn3cccc(F)c3c2-c2ccncc2)cc1` [GW475620], the “%Inh” value was determined as 24%.
For `CNc1nc(-c2ccc3c(N)n[nH]c3c2)cc(N2C[C@@H](C(=O)Nc3ccccc3)CC[C@H]2C)n1` [GSK2298859], the “%Inh” value amounted to 0%.
The same measure, in the same setting: as for `Cc1ccc(NC(=O)Nc2ccccc2F)cc1-c1ccc(C(=O)Nc2ccncc2)cc1` [GSK1398477], the figure is 15%.
Still for that read-out and setting: as for `Cc1ccc(NC(=O)c2ccc(Cl)cc2)cc1-c1ccc(C(=O)Nc2ccncc2)cc1` [GSK1398467], the figure is 100%; as for `COC(=O)C(NC(=O)NC1CCN(c2ccnc(Nc3ccc(F)cc3)n2)C1)c1ccccc1` (stereo not drawn) [GSK1379712], 0%.
As for `Nc1nccc(-c2c(-c3ccc(F)cc3)ncn2C2CCN(Cc3ccccc3)CC2)n1` [SB-219980], the “%Inh” value worked out at 0%.
With `NS(=O)(=O)c1cccc(N/C=C2\C(=O)Nc3ccc(S(=O)(=O)Cc4c(Cl)cccc4Cl)cc32)c1` [GSK398099], the “%Inh” value is given as 0%.
For the compound `CN1c2ccc(-c3ccc(C(N)=O)cc3)cc2-c2[nH]ncc2S1(=O)=O`, the “%Inh” value came out at 0%.
With `CNC(=O)c1ccc(C)c(-n2c(C)cc(OCc3ccc(F)cc3F)c(Br)c2=O)c1`, the “%Inh” value is recorded as 0%.
Turning to `Nc1ncnc2occ(-c3ccc4c(c3)CCN4C(=O)Cc3cc(F)ccc3F)c12` [GSK2645446], the “%Inh” value is reported as 0%.
For the compound `Cc1c(Cn2c(C)c(C)n3c(=O)cc(N4CCOCC4)nc23)cccc1C(F)(F)F` [GSK2328680], the “%Inh” value was determined as 0%.
On to `Cc1ccc(-c2nc(Nc3ccncc3)c3ccccc3n2)s1` [GSK189015], for which the “%Inh” value worked out at 54%.
As to `O=C1NC(=O)C(c2ccc(Cl)cc2)=C1Nc1cccc(Cl)c1` [SB-317651], the “%Inh” value was determined as 0%.
For `Cn1cnc2c(N)ncnc21` [SKF-97623], the “%Inh” value is reported as 0%.
Still for that read-out and setting: as for `Cc1ccc(NC(=O)Nc2ccccc2)cc1-c1ccc(C(=O)Nc2ccncc2)cc1` [GSK1398471], the figure is 0%; as for `CCn1c(-c2c(N)noc2C)nc2cnccc21` [SB-737856], 0%; as for `COc1ccc(Nc2nccc(-c3ccc(NC(=O)c4cc5cc(F)ccc5[nH]4)cc3)n2)cc1` [GSK1229496], 0%.
Same read-out and setting: as for `Nc1cccc(-c2ccc3c(N)n[nH]c3c2)n1` [GSK2192730], the figure is 0%; as for `CS(=O)(=O)CCNCc1nc(-c2ccc3ncnc(Nc4ccc(OCc5ccccc5)c(Cl)c4)c3c2)cs1.Cl` [GW582764], 12%; as for `COc1ccc(Nc2nccc(N3CCC(NC(=O)C(C)c4ccc(Cl)cc4)C3)n2)cc1` (stereo not drawn) [GSK1379735], 51%.
As to `Cc1cnc(N)c(/C=C/c2cncc(C(=O)NCCc3ccc(Cl)cc3Cl)c2)c1.Cl` [GSK190937], the “%Inh” value is 0%.
On to `O=C(Nc1n[nH]c2nc(-c3cccs3)c(Br)cc12)C1CC1` [SB-735297], for which the “%Inh” value is recorded as 0%.

The record behind these values is article PMC5540273 (PLoS ONE, 2017).
